Rows were chosen to be rich in hits. Some 10% of all compounds tested hit in one or more screens of this group.
HP1b binding inh: inhibitors of HP1-beta chromodomain binding to methylated histone tails; P83916; AlphaScreen HP1-beta / biotin-H3K9me3 peptide binding; Potency, µM (titrated, usually from 114 µM), inactives show at the highest dose activity change, negative = inhibition, hits mostly inhibitors; hit rate 0.56% among 390,000; further: nearly all actives have a fitted effect of over 70% in size
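Compound inhibition of the preformed complex between 50 nM HP1-beta and 50 nM biotinylated H3K9me3 peptide was read by AlphaScreen. Buffer was PBS pH 7.4 with 0.01% Tween-20. Incubations ran 30 min at room temperature, with 10 ug/mL donor/acceptor beads.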
GLS inhibitor: inhibitors of human glutaminase (GLS); O94925; GLS enzymatic activity, qHTS titration; Potency, µM (top dose mostly 45.5 µM), for the others: at the top dose activity change, negative = inhibition, usual class: inhibitors; hit rate 0.21% among 410,000; further: on the % scale 0 is the no-effect control and ±100 the full control effect
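Compounds were pin-transferred onto hKGA, after which L-glutamine (1 mM solution) and a detection mix of glutamate oxidase, HRP and Amplex Red were added. Initial and 30 min RT fluorescence reads were collected.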
JMJD2A Tudor inh: blocks the human JMJD2A Tudor domain; O75164; AlphaScreen JMJD2A-Tudor / H3K4me3 peptide binding; Potency, µM (top dose mostly 114 µM), for inactives: at the top dose activity change, negative = inhibition, actives largely listed as inhibitors; hit rate 4.4% among 390,000; AID 504339; further: on the % scale 0 is the no-effect control and ±100 the full control effect; nearly all actives have a fitted effect of over 50% in size
BAZ2B block: BAZ2B (human) inhibition; Q9UIF8; AlphaScreen BAZ2B-H3K14Ac peptide displacement; Potency, µM (titrated, usually from 114 µM), without a hit: at the highest dose activity change, negative = inhibition, actives largely listed as inhibitors; hit rate 4.4% among 360,000; further: on the % scale 0 is the no-effect control and ±100 the full control effect; nearly all actives have a fitted effect of over 60% in size
Target sequence (Q9UIF8 whole entry, looked up): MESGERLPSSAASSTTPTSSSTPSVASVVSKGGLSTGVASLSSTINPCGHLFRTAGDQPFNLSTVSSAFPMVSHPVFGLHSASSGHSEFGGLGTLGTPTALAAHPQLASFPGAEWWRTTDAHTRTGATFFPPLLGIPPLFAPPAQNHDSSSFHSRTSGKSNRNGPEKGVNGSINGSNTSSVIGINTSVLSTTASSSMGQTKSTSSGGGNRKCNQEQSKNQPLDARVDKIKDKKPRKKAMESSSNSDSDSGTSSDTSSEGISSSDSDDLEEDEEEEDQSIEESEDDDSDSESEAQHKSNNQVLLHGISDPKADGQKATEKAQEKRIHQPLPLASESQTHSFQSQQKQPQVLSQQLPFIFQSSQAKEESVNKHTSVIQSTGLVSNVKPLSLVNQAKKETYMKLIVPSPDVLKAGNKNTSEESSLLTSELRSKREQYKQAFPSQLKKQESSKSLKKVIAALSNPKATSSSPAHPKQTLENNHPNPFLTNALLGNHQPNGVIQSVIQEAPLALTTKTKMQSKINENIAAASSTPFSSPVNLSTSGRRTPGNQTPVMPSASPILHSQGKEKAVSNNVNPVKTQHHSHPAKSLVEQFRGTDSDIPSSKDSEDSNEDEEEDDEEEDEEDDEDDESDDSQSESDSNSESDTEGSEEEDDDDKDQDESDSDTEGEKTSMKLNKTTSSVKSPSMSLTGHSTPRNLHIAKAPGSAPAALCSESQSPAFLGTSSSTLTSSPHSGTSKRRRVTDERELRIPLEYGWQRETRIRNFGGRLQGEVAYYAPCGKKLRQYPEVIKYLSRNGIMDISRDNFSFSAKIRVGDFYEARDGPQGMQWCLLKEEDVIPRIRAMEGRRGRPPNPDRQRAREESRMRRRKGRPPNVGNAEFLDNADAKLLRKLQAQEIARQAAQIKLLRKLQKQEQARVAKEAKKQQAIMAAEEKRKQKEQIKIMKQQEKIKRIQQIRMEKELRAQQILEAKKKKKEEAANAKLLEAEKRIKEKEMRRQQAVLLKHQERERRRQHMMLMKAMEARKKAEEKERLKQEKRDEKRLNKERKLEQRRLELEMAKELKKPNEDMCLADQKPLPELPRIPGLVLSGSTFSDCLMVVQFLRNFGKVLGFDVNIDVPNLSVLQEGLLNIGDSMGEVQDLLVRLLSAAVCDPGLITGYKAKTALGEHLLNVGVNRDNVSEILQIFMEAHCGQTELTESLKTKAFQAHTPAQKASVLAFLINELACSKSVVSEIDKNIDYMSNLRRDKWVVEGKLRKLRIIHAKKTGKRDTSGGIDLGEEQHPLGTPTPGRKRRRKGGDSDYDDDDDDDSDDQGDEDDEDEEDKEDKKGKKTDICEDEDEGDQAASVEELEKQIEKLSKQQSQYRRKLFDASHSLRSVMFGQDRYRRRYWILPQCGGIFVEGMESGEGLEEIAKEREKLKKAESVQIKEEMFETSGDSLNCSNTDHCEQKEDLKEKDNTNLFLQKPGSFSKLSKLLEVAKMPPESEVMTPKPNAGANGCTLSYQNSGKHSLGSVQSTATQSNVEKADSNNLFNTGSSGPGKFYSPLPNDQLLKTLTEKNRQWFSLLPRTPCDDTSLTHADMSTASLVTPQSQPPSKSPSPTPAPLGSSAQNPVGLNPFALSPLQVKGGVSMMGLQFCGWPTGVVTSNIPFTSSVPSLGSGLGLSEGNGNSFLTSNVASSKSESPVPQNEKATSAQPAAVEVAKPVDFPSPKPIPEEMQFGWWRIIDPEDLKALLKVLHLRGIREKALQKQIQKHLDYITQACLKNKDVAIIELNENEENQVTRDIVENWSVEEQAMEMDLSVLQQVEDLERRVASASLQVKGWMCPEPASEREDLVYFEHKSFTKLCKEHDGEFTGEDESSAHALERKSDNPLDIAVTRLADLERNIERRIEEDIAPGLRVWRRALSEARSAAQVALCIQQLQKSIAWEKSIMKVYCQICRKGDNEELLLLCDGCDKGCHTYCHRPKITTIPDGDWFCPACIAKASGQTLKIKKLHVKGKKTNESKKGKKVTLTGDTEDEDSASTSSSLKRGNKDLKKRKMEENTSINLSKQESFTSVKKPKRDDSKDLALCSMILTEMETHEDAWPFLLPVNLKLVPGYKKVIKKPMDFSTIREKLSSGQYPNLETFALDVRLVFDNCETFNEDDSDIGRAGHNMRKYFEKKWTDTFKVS
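Compounds, titrated to a top concentration of 110 uM, were incubated 30 min at room temperature with preformed BAZ2B/acetyl-K14 H3 peptide complex (50 nM each). Proximity signal was measured by AlphaScreen after 20 min with beads.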
G9a block: G9a (human) methyltransferase inhibition; G9a H3K9 monomethylation, AlphaScreen, 2 h; Potency, µM (doses to about 102 µM), inactives show top-dose activity, negative = inhibition, hits mostly inhibitors; hit rate 8.8% among 350,000; AID 504332; further: on the % scale 0 is the no-effect control and ±100 the full control effect; nearly all actives have a fitted effect of over 75% in size
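Chemiluminescent proximity detection of H3K9 monomethylation, read after 10 min bead incubation in the dark. Reaction: 20 nM G9a, 500 nM biotin-H3K9 peptide, 20 uM SAM cofactor, 2 h, room temperature, following 15 min enzyme-compound preincubation.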
Active calls of the source: *; u = inconclusive; x = no result given; [ ] = another dose, or the depositor's remark. The call rests on the fitted dose curve; in most records, active means well fitted curve in the direction sought with a large enough effect; inconclusive means small, poorly fitted or top-dose-only effect, or another doubt; inactive means no such curve, though single readings can be large; an effect the other way counts as inactive or inconclusive. Potency means the concentration at half of the fitted maximal effect.

SMILES	HP1b binding inh	GLS inhibitor	JMJD2A Tudor inh	BAZ2B block	G9a block
O=C(CN1CCN(c2ccccn2)CC1)N1c2ccccc2CCc2ccccc21	17.8µM*	3.0%	3.16µM*	31.6µM*	8.91µM*
COc1cccc(-c2noc(CCC(=O)NC3CCCCC3)n2)c1	32.6%	-3.1%	8.3%	-3.4%	5.7%[12.7 µM]
Cn1ccsc1=NC(=O)c1cc(S(=O)(=O)N2CCOCC2)ccc1F	20.5%	-7.8%	0.7%	8.8%	19.1%[2.33 µM]
CCc1ccc(NC(=O)c2cc(C(C)C)on2)cc1	30.7%	-4.2%	25.6%	9.6%	32.2%[12.7 µM]
COc1ccc(Nc2cc(C(=O)NCCCN3CCOCC3)c3ccccc3n2)cc1OC	9.4%	1.3%	u	-37.2%	-12.0%[59 µM]
CCN(CC)CCN(C(=O)c1ccc(S(=O)(=O)N(CC)c2ccccc2)cc1)c1nc2c(OC)ccc(OC)c2s1	-21.8%	8.2%	u	6.7%	98.3%
O=C(Nc1ccc2nc(-c3ccco3)[nH]c2c1)c1cccs1	16.7%	0.6%	-16.1%	u	14.1µM*
CC1CCCN(CCCCOc2cccc(Br)c2)C1 (configuration not stated)	-14.3%	4.4%	50.1µM*	50.1µM*	u
CC(C)N1CCc2c(sc(NC(=O)c3ccc4ccccc4c3)c2C(N)=O)C1	46.6%	8.7%	21.6%	-12.8%	22.2%
CCOC(=O)c1sc(NC(=O)c2c(C)nn(Cc3ccccc3)c2C)cc1C	14.9%	0.6%	-7.3%	-2.0%	50.1µM*
C=CCSc1nc2c(c(=O)[nH]c(=O)n2C)n1C(C)C	-36.0%	5.7%	-14.3%	-4.8%	u
O=C(c1ccccc1)c1ccc(OCC(O)CNCc2ccc(Cl)cc2)cc1 (configuration not stated)	u	-3.4%	20µM*	56.2µM*	u
CSC1=NC(C)(C)C=C(/C=C/c2c(Cl)cccc2Cl)N1	36.6%	-17.4%	-13.7%	-29.8%	39.8µM*
COc1ccccc1/C=C/CN1CCOCC1	-51.9%	1.0%	3.16µM*	u	u
COc1ccc(O[C@H]2C=C[C@@H](c3ccccc3)O[C@@H]2COC(=O)CC/C(C)=N/O[C@@H](C)CN2CCCCc3nc(C)c(C)cc32)cc1	x	x	x	-38.5%	35.5µM*
Nc1ccc(S(=O)(=O)NCc2ccccn2)cc1	69.1%	-10.5%	-5.3%	-1.3%	11.2%[2.33 µM]
CC(C)N1CCc2c(sc(NC(=O)CCc3ccccc3)c2C(N)=O)C1	51.7%	12.6%	-11.6%	u	44.7µM*
Nc1ncnc2nc(SCc3ccccc3)[nH]c12	43.1%	7.2%	-11.1%	-1.8%	7.0%
Cc1sc(C(C2C(=O)CC(C)(C)CC2=O)C2C(=O)CC(C)(C)CC2=O)cc1[N+](=O)[O-]	-8.5%	11.9%	28.2µM*	56.2µM*	7.94µM*
CCOC(=O)N1CCN(C(=O)c2ccc(Cn3c(=S)[nH]c4cc5c(cc4c3=O)OCO5)cc2)CC1	10.8%	-14.7%	u	9.9%	7.08µM*
Cc1nn(C(C)C(=O)Nc2sc3c(c2C#N)CCCC3)c(C)c1[N+](=O)[O-] (configuration not stated)	10.3%	-7.4%	-7.0%	0.4%	u
COc1ccc(Cl)cc1-c1nc(SCC(=O)NC2CCS(=O)(=O)C2)n[nH]1 (configuration not stated)	30.3%	1.2%	-7.1%	-2.5%	u
O=C(NN=C1CCC(=NNC(=O)c2ccccn2)CC1)c1ccccn1	32.7%	3.1%	22.4µM*	7.94µM*	x
CCCC(=O)Nc1ccccc1NC(=O)c1ccc2c(c1)OCO2	25.8%	2.7%	-3.6%	-11.3%	3.4%
CCCCN(C(=O)c1ccc2c(c1)OCO2)c1c(N)n(CCCC)c(=O)[nH]c1=O	33.2%	10.3%	-4.3%	3.4%	-25.3%
CCCCNC(=S)Nc1cccc2cnccc12	2.8%	2.8%	-6.2%	12.2%	44.7µM*
Cc1ccc2nc3n(c(=O)c2c1)-c1ccccc1C(=O)NC3Cc1ccccc1 (configuration not stated)	x	x	x	3.2%	-5.0%[2.33 µM]

Assay outcomes as filed in PubChem.
